# The source made the active and inactive calls. The rule behind the calls is not given here.
# Assay: placental alkaline phosphatase inhibitors, dose response, counter-screen, biochemical, colorimetric (AID 779)
# Conditions: PLAP counter-screen, colorimetric OD read-out
row,Compound,IC50
1,Cc1ccc(CNC(=O)CN2CCC(C(N)=O)CC2)cc1,> 50 µM (inactive)
2,O=C(NCCc1ccccc1)c1ccc2nc(-c3ccco3)c(-c3ccco3)nc2c1,> 50 µM (inactive)
3,Cc1ccc2cc(C=C(C#N)C#N)c(N3CCCCC3)nc2c1,> 50 µM (inactive)
4,Clc1ccccc1CSc1nnc(-c2ccco2)c(-c2ccco2)n1,> 50 µM (inactive)
5,CCOC(=O)N1CCN(C(=O)CSc2nnc(-c3c[nH]c4ccccc34)n2CCOC)CC1,> 50 µM (inactive)
6,CCn1c(O)c(/C=N/N=C/c2ccccc2)c2ccc(C3=NNC(=O)CC3)cc21,> 50 µM (inactive)
7,O=S(=O)(c1ccc2nc(-c3ccco3)c(-c3ccco3)nc2c1)N1CCOCC1,> 50 µM (inactive)
8,Cc1c(NC(=S)N/N=C/c2cccc(O)c2)c(=O)n(-c2ccccc2)n1C,> 50 µM (inactive)
9,O=C1/C(=C\c2ccc(-c3ccccc3Cl)o2)SC(=S)N1CC1CCCO1 (stereo unspecified),> 50 µM (inactive)
10,CC(=O)N(c1ccc2oc(=O)sc2c1)S(=O)(=O)c1ccccc1,> 50 µM (inactive)
11,Cc1ccc(C)c(OCc2nnc(N)s2)c1,> 50 µM (inactive)
12,COc1ccc(/C=c2\sc3nc(-c4ccccc4)c(-c4ccccc4)n3c2=O)cc1OC,> 50 µM (inactive)
13,O=C(/C=C/c1ccccc1)c1cc(Br)ccc(=O)c1O,> 50 µM (inactive)
14,CC(C)(C)C(=O)c1sc2nc(-c3cccs3)cc(C(F)(F)F)c2c1N,> 50 µM (inactive)
15,CCOC(=O)c1c(C)oc2c1c(C(c1cccnc1)N1CCOCC1)c(O)c1ccccc12 (stereo unspecified),> 50 µM (inactive)
16,CCc1cccc2c(C(=O)CSc3nnc(-c4ccoc4C)n3C)c[nH]c12,> 50 µM (inactive)
